Screening results as filed in PubChem BioAssay.
Vaccinia Venus: qHTS for Stage-Specific Inhibitors of Vaccinia Orthopoxvirus: Venus Reporter Primary qHTS | Vaccinia virus Venus reporter expression, fluorescence | Potency, µM (top dose mostly 36.5 µM), inactives show at the top dose activity change, negative = inhibition, hits mostly inhibitors | actives 0.46% (n = 330,000); calls by dose curve; tested in A549 cells; also: potency is read from the fitted curve at half-maximal effect; nearly all actives have a fitted effect of over 30% in size
VACV mCherry inh: qHTS for Stage-Specific Inhibitors of Vaccinia Orthopoxvirus: mCherry Reporter Primary qHTS; Vaccinia virus mCherry reporter infection, fluorescence; Potency, µM (series often up to 36.5 µM), without a hit: at the highest dose activity change, negative = inhibition, actives largely listed as inhibitors; actives 0.63% (n = 310,000); AID 720579, 2013; calls by dose curve; tested in A549 cells; also: potency is read from the fitted curve at half-maximal effect; nearly all actives have a fitted effect of over 35% in size
FMDV antiviral: High Throughput Screening for Foot and Mouth Disease Virus Antivirals; FMDV antiviral cell-based qHTS; Potency, µM (doses to about 57.9 µM), for inactives: at the top dose activity change, negative = inhibition, hits mostly inhibitors; actives 1.2% (n = 410,000); AID 1159524, 2015; calls by dose curve; tested in HEK293T cells; also: read-out not given here; potency is read from the fitted curve at half-maximal effect; nearly all actives have a fitted effect of over 45% in size
HCV inhibitor: qHTS Assay for Inhibitors of Hepatitis C Virus (HCV); Potency, µM (titrated, usually from 41.8 µM), inactives show at the highest dose activity change, negative = inhibition, actives largely listed as inhibitors; actives 3.4% (n = 340,000); AID 651820, 2012; Huh7.5.1 HCVcc-Cre infection, luciferase reporter, 44 h; also: potency is read from the fitted curve at half-maximal effect
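HCVcc-Cre virus at an moi near 0.5 was added right after compound to cells cultured 4 h from seeding (1,000 cells/well). Luciferase activity was determined 44 h later, 15 min after substrate addition at RT.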
Sm TGR inh: qHTS Assay for the Inhibitors of Schistosoma Mansoni Peroxiredoxins; Potency, µM (top dose mostly 114 µM), for the others: at the highest dose activity change, negative = inhibition, most hits filed as inhibitors; actives 3% (n = 360,000); purified TGR, DTNB reduction, TNB absorbance 405 nm; Schistosoma mansoni thioredoxin glutathione reductase (TGR), Q962Y6; also: potency is read from the fitted curve at half-maximal effect; nearly all actives have a fitted effect of over 60% in size
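Kinetic colorimetric format: TGR-catalysed, NADPH-driven DTNB reduction monitored via TNB absorbance. Enzyme dispensed at 20 nM; compound exposure 15 min at room temperature before reaction start.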
HCMV antiviral: qHTS Assay for inhibitors of the human cytomegalovirus (HCMV); actives 4.5% (n = 410,000); HFF cells, HCMV-luciferase reporter, 72 h; hits give low values; activity change, negative = inhibition, % at 57.5 µM; AID 1259415, 2018; in the data active = activity change below about -60%; inconclusive = no clear call, values can overlap the other calls; inactive = above about -39%
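After 16 h attachment at 37C, HFF cells received test compound and HCMV-luciferase (1 PFU/cell); reporter luminescence read 72 h later, data normalized against buffer-only and known inhibitor Salinomycin.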
Starred values were filed as active, the others as inactive; i = inactive; ? = inconclusive; nt = no result given; [ ] = another dose, or the depositor's remark. An excerpt weighted towards active compounds, which were near 9.3% of everything screened. Unless noted, calls follow the shape of the dose curve; as a rule, active = well fitted curve in the direction sought with a large enough effect; inconclusive = small, poorly fitted or top-dose-only effect, or another doubt; inactive = no such curve, though single readings can be large; an effect the other way counts as inactive or inconclusive. % is scaled to controls: 0 for no effect and ±100 for the full control effect.

SMILES	Vaccinia Venus	VACV mCherry inh	FMDV antiviral	HCV inhibitor	Sm TGR inh	HCMV antiviral
CCCCC(=O)OC1=C(C(=O)c2ccccc2)N(C)S(=O)(=O)c2ccccc21	-17%	-29%	-27%	nt	-28%	11
O=P(/C(=N/O)Sc1ccccc1)(N1CCOCC1)N1CCOCC1	nt	nt	15%	2%	13µM*	-23
Cc1ccc2occ(C(c3nnnn3C3CCCC3)N3CCN(C(=O)c4ccco4)CC3)c(=O)c2c1 (configuration not stated)	-17%	-9%	nt	0%	18µM*	-28
S=C(NCCCc1ccccc1)NCc1ccccc1	-5%	-2%	28%	-14%	4%	-83*
Cc1ccc(NC(=O)CSc2nn(-c3ccc(Cl)cc3)c(=S)s2)cc1S(=O)(=O)N(C)C	?	?	?	13µM*	-5%	-83*
O=C(Oc1c(CN2CCOCC2)cc(Cl)c2cccnc12)c1ccccc1Cl	5.6µM*	3.5µM*	-19%	?	-2%	-98*
CC(=O)c1ccc(CCCC(=O)O)cc1	nt	nt	8%	2%	-7%	-2
Cc1c(C(=O)NCCNc2ncc(C(F)(F)F)cc2Cl)cccc1[N+](=O)[O-]	-13%	0%	-14%	11µM*	-1%	-8
COc1ccccc1N1CCN(CCN2C(=O)CC3(CCCC3)CC2=O)CC1	-17%	-13%	-23%	-11%	nt	-38
O=C(c1ccc(Cl)c(S(=O)(=O)N2CCCCC2)c1)N1CCN(c2ccccc2)CC1	-19%	-9%	?	?	-11%	-77*
O=C(N/N=C/c1sc(N2CCOCC2)nc1-c1ccccc1)c1ccccc1Cl	-20%	-5%	-16%	8.9µM*	7%	5
N=c1c2c(-c3ccccc3)c(-c3ccccc3)n(Cc3ccco3)c2ncn1CCCO	-8%	-7%	?	-90%	28µM*	-32
CC(=O)NC(=S)Nc1ccc(NC(=O)c2cccs2)cc1	-13%	-6%	18%	?	-30%	19
CCCOc1ccc(/C=C/C(=O)Nc2ccc([N+](=O)[O-])cc2C)cc1	-23%	-27%	-7%	?	8%	-35
O=c1cnc2cnc(N3CCOCC3)nc2n1Cc1cccs1	nt	nt	-21%	nt	nt	nt
CCOC(=O)c1ccc(N2C(=O)C3CCCN3C2=S)cc1 (configuration not stated)	nt	nt	13%	-6%	9%	0
O=C(N/N=C/c1ccc[nH]1)c1cccc(Br)c1	-22%	?	21%	4.5µM*	-7%	?
CC[C@]12c3[nH]c4cc(-c5ccco5)ccc4c3CCN1C(=O)[C@@H](CC(=O)NC/C=C(\C)CCC=C(C)C)C[C@@H]2C(=O)N1CCN(C(=O)C2CC2)CC1	?	?	?	16µM*	nt	-16
CC(C)CCn1c(N2CCC(C(N)=O)CC2)nc2c1c(=O)[nH]c(=O)n2C	4%	1%	-18%	20%	0%[11.4 µM]	-94*
CCOC1(NC(=O)c2ccccc2)C(C)=CC(=O)C=C1C	nt	nt	0%	16%	25µM*	8
O=C(c1ccco1)N1CCN(S(=O)(=O)c2cccs2)CC1	-7%	-17%	nt	24%	-5%	-10
CCSc1nnc(NC(=O)C(CC)(C(F)(F)F)C(F)(F)F)s1	?	nt	?	-24%	5%	?
CN(C(=O)COn1nnc2ccc(S(=O)(=O)N3CCOCC3)cc21)c1ccccc1	-6%	-16%	-24%	11%	-3%	-22
COc1ccc2nc(SCC(=O)Nc3ccc4c(c3)CCC4)[nH]c2c1	-11%	-22%	7%	-11%	-1%	-14
COc1ccccc1Nc1nn2c(=O)c3ccc(C(=O)NCc4cccs4)cc3nc2s1	?	?	?	nt	-3%	-97*
SMILES	Vaccinia Venus	VACV mCherry inh	FMDV antiviral	HCV inhibitor	Sm TGR inh	HCMV antiviral
Cc1ccc2nc(NC(=O)COC(=O)c3cccnc3)sc2c1	nt	nt	45%	0%	nt	119
CNc1snc(C)c1C(=O)OCC(=O)c1cc(F)ccc1OC	nt	nt	?	-12%	-2%	-31
COc1ccccc1CNC(=O)CCC1N=C2c3ccccc3N=C(SCc3ccccc3Cl)N2C1=O (configuration not stated)	?	-18%	-29%	nt	15%	-20
CNC(=O)N(O)C1N(/N=C/c2cc(Br)ccc2O)C(=S)SC1(C)C (configuration not stated)	-21%	-6%	26%	11µM*	0%	-15
CC(C)Oc1ccc(C2c3c(oc4ccccc4c3=O)C(=O)N2CCCN2CCOCC2)cc1 (configuration not stated)	-14%	-15%	0%	-6%	40µM*	-27
COc1cc(OC)cc(C(=O)NNC(=O)CN2C(=O)NC(C)(c3ccc(C)cc3)C2=O)c1 (configuration not stated)	-11%	-11%	5%	-4%[8.37 µM]	6%	-18
CC(=O)Nc1nc2n(n1)C(c1ccc(Cl)cc1)C=C(C)N2 (configuration not stated)	-9%	nt	2%	5%	14µM*	-20
Cc1ccccc1Cn1nc(C)c(NC(=O)c2sc3ccccc3c2Cl)c1C	?	-24%	32µM*	32µM*	-21%	-30
O=C(O)CCc1ccc(-c2ccc(Br)cc2)n1Cc1ccco1	-2%	-15%	-4%	18%	50µM*	1
N#CC1=C(N)Nc2ncnn2C1c1ccc([N+](=O)[O-])cc1 (configuration not stated)	nt	nt	-5%	1%	-3%	?
Cc1ccc(C)c(-n2c3nc(=O)n(C)c(=O)c-3cc3ccccc32)c1	nt	nt	-18%	-24%	-35%	-20
CC(=O)NC(c1ccc2ccccc2c1)c1ccc2cccnc2c1O (configuration not stated)	?	?	-13%	2.5µM*	-3%	-98*
COC(=O)C1=CN(Cc2ccc(OC)cc2)C=C(C(=O)OC)C1c1ccsc1	-3%	-8%	-8%	-19%	nt	-7
COC(=O)[C@H](CC(C)C)N(Cc1ccccc1)S(=O)(=O)N(Cc1ccccc1)[C@@H](CC(C)C)C(=O)OC	-10%	-25%	?	7%	nt	-69*
Cc1ccc(S(=O)(=O)NC(CC(C)C)C(=O)NCC(c2ccco2)N2CCCCC2)cc1 (configuration not stated)	nt	nt	10µM*	-5%	-19%	nt
